# Compound activity deposited in PubChem BioAssay by National Center for Advancing Translational Sciences (NCATS).
# D2 ag-1 = activates the human D2 dopamine receptor. P14416. HEK293 T-REx D2 cells, calcium flux agonist mode. activation, % at 2 µM. hit rate 0.53% among 340,000. AID 485358;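 active means activation over 3 SD above normal in the single-dose calcium agonist read, cut at about 30% in these data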; further: 0% is about no effect
# Target sequence (P14416 whole entry, looked up): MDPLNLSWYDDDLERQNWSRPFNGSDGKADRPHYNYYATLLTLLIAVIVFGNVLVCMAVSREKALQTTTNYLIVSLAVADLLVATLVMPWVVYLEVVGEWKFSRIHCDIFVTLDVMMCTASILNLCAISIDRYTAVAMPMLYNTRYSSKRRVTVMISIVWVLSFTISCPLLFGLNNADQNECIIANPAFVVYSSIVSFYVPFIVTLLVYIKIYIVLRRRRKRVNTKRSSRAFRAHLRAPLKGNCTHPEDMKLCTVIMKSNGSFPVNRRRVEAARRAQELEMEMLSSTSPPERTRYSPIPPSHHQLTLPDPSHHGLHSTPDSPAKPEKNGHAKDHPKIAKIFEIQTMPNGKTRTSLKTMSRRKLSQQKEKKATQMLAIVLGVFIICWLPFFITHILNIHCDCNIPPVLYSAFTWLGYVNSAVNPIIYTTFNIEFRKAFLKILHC
#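 Agonism is scored from calcium flux in a force-coupled, inducible HEK293 cell line expressing D2, read kinetically for 180 s after compound addition against dopamine controls.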
# D2 PAM-1 = positive allosteric modulators of human D2 dopamine receptor | P14416 | DiscoveRx D2 beta-arrestin cells, luminescence, 90 min; 100% = 57 uM dopamine signal | potentiation, % (concentration not given with the values) | hit rate 0.23% among 360,000; in the data active means potentiation above about 50%; inconclusive means mostly about 30% to 49%
#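 D2 cells co-treated with compound plus 50 nM dopamine (EC20) for 90 min at 37 deg C to detect potentiation. Beta-arrestin recruitment was read as enzyme-fragment luminescence after 1 h at ambient temperature. Full response was set by 57 uM dopamine.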
# D2 antag = antagonizes the human D2 dopamine receptor; P14416; HEK293 TREx D2 cells, calcium flux, dopamine EC80; inhibition, % at 10 µM; hit rate 2% among 340,000; in the data active means inhibition above about 30%; inactive means below that, where a call was filed; further: 0% is about no effect
#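 Overnight-induced (tetracycline, 30 C) HEK293 T-REx cells carrying force-coupled D2 receive a no-wash calcium dye, then compound, then EC80 dopamine at 180 s; signals are read kinetically throughout.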
# D2 PAM-2 = D2 dopamine receptor (human) potentiation. HEK293 T-REx D2, calcium flux, EC20 dopamine potentiation. potentiation, % at 10 µM. AID 485347. hit rate 0.34% among 340,000. P14416;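 active means potentiation over 3 SD above the plate norm, cut at about 30% in these data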; further: 0% is about no effect
#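 Cells plated with tetracycline inducer and held overnight at 30 C; calcium dye loaded 30–90 min at room temperature; baseline taken, compound added and read 180 s; EC20 dopamine then added and read 180 s.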
# D2 ag-2 = human D2 receptor agonism in beta-arrestin assay; P14416; DiscoveRx PathHunter D2 beta-arrestin, luminescence, 90 min; 100% = 57 uM dopamine signal; activation, % (concentration not given with the values); hit rate 0.084% among 360,000; AID 624465; in the data active means activation above about 40%; inconclusive means between about 15% and that limit
#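 DiscoveRx PathHunter D2 beta-arrestin cells (2,100/well) attached overnight, then compound-stimulated 90 min at 37 C in HBSS/10 mM HEPES/0.1% Tween-20 buffer; beta-galactosidase complementation read by luminescence after 1 h at ambient temperature. Dopamine 57 uM final (EC100) as control.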
# D3 ag = D3 receptor agonism confirmed, beta-arrestin readout | shares compounds with D2 ag-1 | DiscoveRx D3 beta-arrestin cells, luminescence, 90 min | Potency, µM (highest dose often 76.9 µM), without a hit: top-dose activation, usual class: activators | hit rate 4% among 2,300 | AID 720506;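 further: potency means the concentration at half of the fitted maximal effect; 100% = dopamine control response; nearly all actives have a fitted effect of over 70% in size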
# D2 ag-3 = counter-screen for D3 agonists: human D2 dopamine receptor agonism; shares compounds with D2 ag-1; hit rate 5.9% among 2,300; DiscoveRx PathHunter D2 beta-arrestin, luminescence, 90 min; response scale: percent relative to full dopamine signal; Potency, µM (highest dose often 76.9 µM), without a hit: top-dose activation, most hits filed as activators; further: potency means the concentration at half of the fitted maximal effect; % of control where 0% means no effect; nearly all actives have a fitted effect of over 70% in size
# An asterisk follows results filed as active; u = inconclusive; x = no result shown; ! = a repeat was not active. The list is not random: actives were taken first. Their share in the collection is about 2.4%. Unless noted, the call rests on the fitted dose curve; in most records, active means well fitted activation curve with a large enough effect; inconclusive means small, poorly fitted or top-dose-only effect; inactive means flat fitted curve, though single readings scatter.
SMILES,D2 ag-1,D2 PAM-1,D2 antag,D2 PAM-2,D2 ag-2,D3 ag,D2 ag-3
Cc1ccc(CN2CCN(C(=O)c3ccco3)CC2)cc1,66*,56*,82*,1,70*,u,4.5µM*
O=C(CCN1CCN(c2ccccc2F)CC1)Nc1cccc(F)c1,81*,-5,80*,-24,-4,u,u
O=C(COC(=O)c1ccc(CNS(=O)(=O)c2ccc(F)c(Cl)c2)cc1)NCC1CCCCC1,69*,-8,18,-23,1,0%,-1%
CN(C(=O)c1nn(C)c2c1COc1ccccc1-2)c1cccc(C(F)(F)F)c1,0,x,x,-1,x,x,x
c1ccc2c(c1)Nc1cc3ccccc3cc1O2,x,91*,x,x,u,x,x
Cc1ccc(-c2cn3nc(N4CCCC(C(=O)NCc5ccc(F)cc5)C4)sc3n2)cc1 (configuration not stated),0,x,x,-7,x,x,x
COc1ccccc1N1CCN(CCCCOc2ccc(C)cc2C)CC1,62*,0,82*,-29,10,3%,7%
COc1cc(CN2CCN(C(c3ccccc3)c3ccccc3)CC2)cc(OC)c1OC,-2,-7,17,-19,3,x,x
COc1cccc(OC(=O)N2CCOCC2)c1,0,-10,2,-10,-18,x,x
CC1CCN(C2CCN(S(=O)(=O)c3ccc(F)cc3)CC2)CC1,1,-14,9,-8,-1,x,x
CCOC(=O)N1CCN(Cc2ccc(O)c3ncccc23)CC1,24,-2,2,-2,4,x,x
COc1ccc(/C=C2\CCCC(C(=O)C(F)(F)F)=C2O)cc1,0,-11,20,17,-2,x,x
CC[n+]1c(/C=C/C=C/N(C(C)=O)c2ccccc2)sc2cc(OC)ccc21,73*,-30,15,-14,12,21%,u
CCN(CC)C(=O)CSc1nnc(-c2ccc(S(=O)(=O)N3CCOCC3)cc2)n1C,0,-3,20,-2,-1,x,x
CCC(=O)Oc1ccc(C(=O)Nc2ccc3c(c2)OCO3)cc1,-1,-6,17,2,6,2%,1%
Cc1ccc(N2C(=O)c3cccc4c(N5CCN(C)CC5)ccc(c34)C2=O)c2cccnc12,32*,-8,6,-15,-3,-7%,-1%
CC(=O)Nc1cccc(NC(=O)CSc2nc(C3CC3)nc3ccccc23)c1,0,-2,34*,-7,1,29%,14%
Clc1cccc(CN2CCN(c3ncccn3)CC2)c1Cl,69*,24,61*,-34,u,23%,50µM*
COc1ccc(C(=O)N2CCC(C(=O)N3CCN(c4ccc(OC)cc4)CC3)CC2)cc1,1,2,5,3,-1,x,x
Cc1ccc(S(=O)(=O)N2CCC3(CC2)OCCN3S(=O)(=O)c2cccs2)cc1,x,-2,x,x,-1,x,x
CCN1C(=O)c2ccccc2Sc2ccc(C(=O)NCCCN3CCCCC3)cc21,0,-33,25,-12,-4,x,x
Cc1cccc(N2C(=O)CS(=O)(=O)C23C(=O)N(Cc2c(F)cccc2Cl)c2ccccc23)c1 (configuration not stated),0,x,x,-3,x,x,x
CCCCNC(=O)c1cccc(NC(=O)c2nsc3ccccc23)c1,-2,x,x,0,x,x,x
CCOc1cc(CN2CCN(C(=O)c3ccco3)CC2)ccc1OC,99*,63*,74*,-29,u,-3%,25µM*
CC(CCc1ccccc1)NCc1ccncc1 (configuration not stated),68*,0,64*,-23,u,u,u
SMILES,D2 ag-1,D2 PAM-1,D2 antag,D2 PAM-2,D2 ag-2,D3 ag,D2 ag-3
COc1ccc(NC(=O)C(=O)NCC2(c3ccccc3)CCCC2)c(OC)c1,0,x,x,-1,x,x,x
CC(=O)N1CCN(Cc2nc3cc([N+](=O)[O-])ccc3n2C)CC1,x,-6,x,x,0,x,x
O=C(CCCn1cnc([N+](=O)[O-])n1)Nc1ccc(F)c(Cl)c1,0,-7,2,1,-1,x,x
Cc1ccc(NC(=O)COc2ccccc2)c(NC(=O)c2ccccc2C)c1,x,-6,x,x,-3,x,x
CCCNC(=O)c1cnc2sc(N3CCCCCC3)nn2c1=O,-1,x,x,13,x,x,x
O=C(O)C1CCN(C(=O)COc2ccc3c4c(c(=O)oc3c2)CCC4)CC1,5,-7,15,16,-3,x,x
Cn1c(CCN2CCN(c3ccccn3)CC2)nc2cc(NS(=O)(=O)c3ccc(Cl)cc3)ccc21,0,-22,74*,-5,13,16%,u
Cc1ccccc1NC(=O)NCCCN1CCN(c2ccccc2F)CC1,x,x,x,-23,x,x,x
C/C(=N\NC(=O)c1ccc(-c2ccccc2)cc1)C1C(=O)c2ccccc2C1=O,32*,1,84*,-14,4,2%,-1%
Cc1ccc(C)c(NC(=O)CCN2CCN(c3ccccc3F)CC2)c1,47*,-16,67*,-16,-5,u,9%
CC1CCC(NCCNC(=O)c2ccco2)CC1 (configuration not stated),68*,-15,14,-22,-5,-18%,-7%
CCSc1nc2ccccc2c(OCc2ccccc2Cl)c1C(=O)OC,1,x,x,1,x,x,x
O=C1C=C(c2cc3ccccc3s2)C[C@@H](c2ccc(Cl)cc2)C1,x,-4,x,x,-4,x,x
COc1ccc2c(c1)sc1ncc(C(=O)NCc3cccc(Cl)c3)c(=O)n12,x,x,x,-4,x,x,x
O=C(CSc1nnc2[nH]c(=O)cc(-c3ccccc3)n12)Nc1cc(C(F)(F)F)ccc1Cl,x,x,x,13,x,x,x
COc1ccc(NC(=O)Cc2csc(COc3cccc(C)c3)n2)cc1OC,-1,x,x,13,x,x,x
COc1cccc(NC(=O)CCN2CCN(c3ccccc3F)CC2)c1,76*,-8,77*,-24,u,u,u
CN(C)c1ccc(CN(CC2CCCO2)C(=O)COc2ccc(Cl)cc2)cc1 (configuration not stated),-1,x,x,8,x,x,x
Cc1ccc(C)c(OCC(=O)NNC(=O)CCN2CCN(c3ccccc3)CC2)c1,78*,-13,80*,-33,15,18%,u
COc1ccc(CC(=O)NNC2=Nc3cccc4cccc2c34)cc1,0,-20,27,-23,-2,x,x
CCN(CC)S(=O)(=O)c1cccc(C(=O)N/N=C2\CC(=O)CC(C)(C)C2)c1,1,4,-16,-17,0,-3%,2%
O=C(NCCN1CCN(c2ccccc2)CC1)c1cccc(Br)c1,89*,-2,78*,-33,8,25%,20%
